Hit rate of the full screen: of about 2,400 compounds, about 1,400 (58%) were called active.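 Rule for the calls: active = inhibition of 30% or more at any tested dose; inconclusive = primary hits over the limit that were never retested; inactive = the rest.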 The set was probably picked from earlier hits. Some of the results follow.

This experiment can be described thus: coupled detection enzyme interference, dose response, artefact control for MgcRacGAP inhibitor project, biochemical, coupled enzyme counter-screen (AID 624351).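 For inhibition: 0% = median positive control wells and 100% = median negative control wells.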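 Note: signal is the ADP detection kit reading of free GDP without any GAP enzyme.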 Particulars: ADP Hunter coupled enzyme counter-screen, fluorescence, no MgcRacGAP; series mostly up to 80 µM; inhibition: at the top concentration. Background: A counterscreen serves to expose hits that act by an unwanted route or on another target.
One may read the IC50 as the point on the concentration scale where inhibition reaches its midpoint. On to `COc1cc(/C=N/N=C(\N)c2nonc2N)ccc1O`, for which the IC50 was 30.3 µM (active).
The inhibition is the drop in the measured response relative to a control, in per cent. For the compound `COc1ccc2nc(/N=C(\N)NC(=O)N3c4ccccc4Sc4ccccc43)nc(C)c2c1`, the “inhibition” value was -3.01% (inactive).
Same read-out and setting: the figure for `O=C(O)C1CSC(c2ccco2)N1` (configuration not stated) is -6.99% (inactive); for `CNc1c2cccc(C)c2nc2c(C(=O)NCCN(C)C)cccc12` it is 19.5% (inactive).
As for `CCOc1cc(/C=C2\SC(=O)N=C2N)ccc1O`, the half-inhibitory concentration (IC50) is 14.3 µM (active).
Turning to `COc1cc(/C=C/C(=O)OCc2cn3cc(Cl)ccc3n2)ccc1O`, the IC50 is 36.2 µM (active).
Take `CC(=O)Nc1ccc(Oc2nc(-c3ccccn3)nc3ccccc23)cc1`: the IC50 is 26.7 µM (active).
Same read-out and setting: the figure for `CN=c1scc(-c2ccc(F)cc2)n1/N=C/c1ccc(O)c(O)c1` is 38.6 µM (active).
Regarding `C=CC[n+]1c(/C=C/c2ccc(OC(C)=O)c(OC)c2)ccc2ccccc21`, the “inhibition” value was 8.66% (inactive).
In the case of `Cc1ccc(-c2cc(C(=O)N3CCN(c4ccc(O)cc4)CC3)c3ccccc3n2)cc1`, the IC50 is 83.4 µM (active).
In the case of `COc1cc(/C=N/NC(=O)c2cccc(NC(=O)c3ccccc3C)c2)ccc1O`, the IC50 was 34.4 µM (active).
Same read-out and setting: the figure for `CSc1nc(/C=C2\C=Nc3ccccc32)c(O)n1C` is 45.4 µM (active); for `CCN(CC)c1ccc(/C=N/O)cc1` it is 21.6 µM (active).
On to `C#CCOCCOCCOCCNc1nc(N2CCN(C(=O)[C@H](CCCCN)n3cc([C@@H](N)C(C)CC)nn3)CC2)nc(N2CCN(C(=O)[C@H](CCCCN)n3cc([C@@H](N)CC(C)C)nn3)CC2)n1` (some centres not stated), for which the “inhibition” value was 3.89% (inactive).
As for `O=C(Nc1ccc(O)cc1)c1cc2ccccc2c(=O)s1`, the IC50 is 30.1 µM (active).
In the case of `Cc1ccsc1/C=N/Nc1nc2ccccc2[nH]1`, the IC50 is 26 µM (active).
On the same count and under the same terms, the figure for `CCOC(=O)C1CCCN(C2=NC(=O)/C(=C/c3ccc(O)c(OC)c3)S2)C1` (configuration not stated) is 22.8 µM (active).
Take `COc1cc(/C=N/NC(=O)c2ccccc2)ccc1O`: the half-inhibitory concentration (IC50) is 29.6 µM (active).
With `COc1cc(CC(=O)OCC(=O)Nc2ccc(N(C)C)cc2)cc(OC)c1OC`, the IC50 is 68 µM (active).
On to `O=C(/C=C/Nc1ccc(Nc2ccccc2)cc1)c1cccs1`, for which the “inhibition” value is 23.6% (inactive).
On to `CCN(CC)CCCNc1nc2ccccc2c2[nH]c3ccc(OC)cc3c12`, for which the “inhibition” value is 20.3% (inactive).
As for `O=C(O)c1cccc(N/N=C/c2cccs2)c1`, the half-inhibitory concentration (IC50) is 62.5 µM (active).
For `O=C(Nc1ccccn1)c1ccc2ccccc2c1O`, the IC50 was 78.1 µM (active).
Turning to `Oc1ccc(/C=N/n2c(-c3ccco3)csc2=Nc2cccnc2)c(O)c1`, the IC50 was 34.3 µM (active).
Consider `COc1ccc(NCc2cc3cc(OC)ccc3[nH]c2=O)cc1`, for which the “inhibition” value was 22.5% (inactive).
The same measure, in the same setting: the figure for `Cc1ccc(Cl)c(OCCCN(C)Cc2ccccc2)c1` is 19.9% (inactive).
Still for that read-out and setting: as for `Cc1ccc(NCc2ccco2)cc1C`, the figure is -4.65% (inactive).
With `COc1cc(/C=C/c2sc3ccccc3[n+]2CCCS(=O)(=O)[O-])ccc1O`, the IC50 is 22.2 µM (active).
Take `COc1ccc(NC(=O)NS(=O)(=O)c2ccc(C)cc2)cc1OC`: the IC50 is 25.5 µM (active).
With `O=C(CN1CCCCCC1)NCC1CCCO1` (configuration not stated), the “inhibition” value was 18.5% (inactive).
In the case of `CCN(CC)c1ccc(NC(=O)CN2C(=O)NC3(CCc4ccccc43)C2=O)cc1` (configuration not stated), the IC50 is 83.2 µM (active).
`COc1cccc(OCC(O)CN2CCN(C)CC2)c1` (configuration not stated): the “inhibition” value is 25.3% (inactive).
In the case of `COc1ccc(NC2CCCN(C(=O)CSc3ccccc3)C2)cc1OC` (configuration not stated), the IC50 was 68.5 µM (active).
As for `COc1ccc(C(=O)N2CCN(C3CCN(Cc4ccccc4)CC3)CC2)cc1OC`, the “inhibition” value is 21.6% (inactive).
For the compound `O=[N+]([O-])c1ccc(C2CC(c3ccccc3)=Nc3ccccc3S2)cc1` (configuration not stated), the “inhibition” value was 2.52% (inactive).
Same read-out and setting: the figure for `Cc1cc(C)c(C#N)c(SCS(=O)Cc2ccc(Cl)cc2)n1` (configuration not stated) is 2.15% (inactive).
Turning to `COc1ccc2cc(C(=O)Nc3ccc(O)cc3)sc(=O)c2c1OC`, the IC50 is 24.8 µM (active).
Same read-out and setting: as for `O=C(Nc1ccc(O)cc1)C1CC=CCC1` (configuration not stated), the figure is 64.6 µM (active).
On the same count and under the same terms, as for `Oc1ccc(-c2cn3c(n2)SCC3)cc1`, the figure is 19.5 µM (active).
The same measure, in the same setting: as for `COc1cc(C=C2NC(=O)NC2=O)ccc1O`, the figure is 19.4 µM (active).
Consider `CCOC(=O)c1[nH]c2ccccc2c1NC(=S)Nc1cccc(C)c1C`, for which the IC50 is 46 µM (active).
On the same count and under the same terms, as for `COc1cc(/C=N/Nc2ccccn2)cc(OC)c1O`, the figure is 28.6 µM (active); as for `Oc1ccc2c(ccc3[nH]cnc32)c1`, 42.6 µM (active).
Consider `CC[n+]1c(/C=C/N(C)c2ccccc2)oc2ccc(Cl)cc21`, for which the “inhibition” value was 9.46% (inactive).
On the same count and under the same terms, as for `O=C(c1ccccc1)N1CCN(C2CCCCC2)CC1`, the figure is 14.7% (inactive).
As for `Nc1ccccc1SSc1ccccc1N`, the “inhibition” value was -6.81% (inactive).
The same measure, in the same setting: as for `CS/C(=N\S(=O)(=O)c1cccs1)NC(=O)CSc1nc2ccccc2s1`, the figure is 4.26% (inactive); as for `Cc1ccc(N2C(S)=C(C#N)C(=O)NC2c2cccs2)cc1` (configuration not stated), 5.26% (inactive); as for `COCCCNC1=C(C#N)C(=O)NC(c2cccs2)S1` (configuration not stated), 0.96% (inactive).
Consider `O=C(O)c1ccc(-c2ccc(/C=c3/sc4nc5ccccc5n4c3=O)o2)cc1Cl`, for which the “inhibition” value was 7.6% (inactive).
As to `O=C1NN(c2ccccc2)C(=O)C1=Cc1ccccc1O`, the “inhibition” value was 1.15% (inactive).
Take `CC(C)NCC#CCOc1ccc(Cl)cc1`: the “inhibition” value was 15.6% (inactive).
On to `O=C(Nc1ccc(N2CCCCC2)cc1)c1ccccc1`, for which the “inhibition” value is 26.5% (inactive).
The same measure, in the same setting: as for `CCOC(=O)c1c(C)[nH]c(C(=O)CN2CCN(CC)CC2)c1C`, the figure is 23.7% (inactive).
For `CC(=O)Nc1ccc(S(=O)(=O)Nc2nc3ccccc3nc2Nc2ccc(C(=O)O)c(O)c2)cc1`, the “inhibition” value is 28.3% (inactive).
Still for that read-out and setting: the figure for `CN(C)C(=S)N=c1ssc(=S)n1Cc1ccco1` is 6.25% (inactive).
As for `CN(C)c1ccc(NC(=O)COC(=O)CNC(=O)c2cccs2)cc1`, the half-maximal inhibitory concentration (IC50) was 55.7 µM (active).

Values taken from PubChem BioAssay AID624351 (Southern Research Specialized Biocontainment Screening …, 2012).
